Measured values taken from the supplement of paper PMC6089552.
Out of some 3,200 compounds screened, about 300 (9.4%) showed activity. For the sample, actives were picked, then their nearest neighbours and some compounds at random.

Tested on: A673/TR/shEF
Assay: cell viability (LOESS-normalised, relative to median of negative controls) (log2 ratio); higher = more viable cells (less compound effect), active = hit call of the paper (over 3 MAD below the median)
Settings: treatment time: 72 h
Summary of the method: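 A673/TR/shEF Ewing sarcoma cells (1,500 per well, 384-well plates) were grown with or without doxycycline to induce EWS-FLI1 shRNA knockdown, starting 24 h before compounds. Library compounds at two or more concentrations, with DMSO controls, were added for three days. Cell viability was read by CellTiter-Glo luminescence on an Envision reader, then LOESS-corrected per plate, divided by the median of negative controls and log2-transformed. Hits were wells at least three median absolute deviations from the median of all screened wells.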

[1] = 0.25 µM, library screen: screen1, EWS-FLI1 expression: high (no doxycycline)
[2] = 0.25 µM, library screen: screen1, EWS-FLI1 expression: low (doxycycline-induced shRNA knockdown)
[3] = 2.5 µM, library screen: screen1, EWS-FLI1 expression: high (no doxycycline)
[4] = 2.5 µM, library screen: screen1, EWS-FLI1 expression: low (doxycycline-induced shRNA knockdown)
[5] = 0.103 µM, library screen: screen3, EWS-FLI1 expression: high (no doxycycline)
[6] = 0.103 µM, library screen: screen3, EWS-FLI1 expression: low (doxycycline-induced shRNA knockdown)
[7] = 0.308 µM, library screen: screen3, EWS-FLI1 expression: high (no doxycycline)
[8] = 0.308 µM, library screen: screen3, EWS-FLI1 expression: low (doxycycline-induced shRNA knockdown)
[9] = 0.926 µM, library screen: screen3, EWS-FLI1 expression: high (no doxycycline)
[10] = 0.926 µM, library screen: screen3, EWS-FLI1 expression: low (doxycycline-induced shRNA knockdown)
[11] = 2.8 µM, library screen: screen3, EWS-FLI1 expression: high (no doxycycline)
[12] = 2.8 µM, library screen: screen3, EWS-FLI1 expression: low (doxycycline-induced shRNA knockdown)
[13] = 8.3 µM, library screen: screen3, EWS-FLI1 expression: high (no doxycycline)
[14] = 8.3 µM, library screen: screen3, EWS-FLI1 expression: low (doxycycline-induced shRNA knockdown)
[15] = 25 µM, library screen: screen3, EWS-FLI1 expression: high (no doxycycline)
[16] = 25 µM, library screen: screen3, EWS-FLI1 expression: low (doxycycline-induced shRNA knockdown)
[17] = 0.25 µM, library screen: screen2, EWS-FLI1 expression: high (no doxycycline)
[18] = 0.25 µM, library screen: screen2, EWS-FLI1 expression: low (doxycycline-induced shRNA knockdown)
[19] = 2.5 µM, library screen: screen2, EWS-FLI1 expression: high (no doxycycline)
[20] = 2.5 µM, library screen: screen2, EWS-FLI1 expression: low (doxycycline-induced shRNA knockdown)
[21] = 0.025 µM, library screen: screen1, EWS-FLI1 expression: high (no doxycycline)
[22] = 0.025 µM, library screen: screen1, EWS-FLI1 expression: low (doxycycline-induced shRNA knockdown)
[23] = 25 µM, library screen: screen1, EWS-FLI1 expression: high (no doxycycline)
[24] = 25 µM, library screen: screen1, EWS-FLI1 expression: low (doxycycline-induced shRNA knockdown)
[25] = 0.025 µM, library screen: screen2, EWS-FLI1 expression: high (no doxycycline)
[26] = 0.025 µM, library screen: screen2, EWS-FLI1 expression: low (doxycycline-induced shRNA knockdown)
[27] = 25 µM, library screen: screen2, EWS-FLI1 expression: high (no doxycycline)
[28] = 25 µM, library screen: screen2, EWS-FLI1 expression: low (doxycycline-induced shRNA knockdown)

Measured: cell viability (log2)

CC(=O)/C=C/C1C(C)(O)CCC2C(C)(C)CCCC21C (stereo unspecified)
inactive: [1] 0.0886 | [2] 0.136 | [3] 0.148 | [4] 0.139

Cc1nc(Nc2ncc(C(=O)Nc3c(C)cccc3Cl)s2)cc(N2CCN(CCO)CC2)n1
active: [9] -0.395 | [10] -0.907 | [11] -0.393 | [12] -1.27 | [13] -0.457 | [14] -1.34 | [15] -0.706 | [16] -1.33
inactive: [5] -0.00181 | [6] -0.0394 | [7] -0.125 | [8] -0.364

COc1cccc(C(=O)NCCN2CCN(c3ccc(Cl)cc3)CC2)c1
inactive: [17] 0.184 | [18] 0.2 | [19] 0.0849 | [20] 0.0867

O=C(O)c1cn(-c2ccccc2)nc1-c1ccc(F)cc1
inactive: [1] 0.0839 | [2] -0.00121 | [3] 0.0458 | [4] -0.135

NC(N)=NCCNS(=O)(=O)c1cccc2cnccc12
inactive: [21] 0.216 | [22] 0.0306 | [1] 0.259 | [2] 0.000334 | [17] 0.159 | [18] 0.0697 | [4] 0.117 | [19] 0.11 | [20] 0.0282 | [24] 0.0777
active: [3] -0.325 | [23] -0.105

O=S(=O)(NCCNC/C=C/c1ccc(Br)cc1)c1cccc2cnccc12
inactive: [21] 0.026 | [22] 0.000211 | [1] 0.096 | [2] 0.0474 | [17] 0.108 | [18] 0.000615 | [3] 0.0846 | [4] -0.0121 | [19] 0.194 | [20] 0.0705 | [23] 0.00409 | [24] 0.217

NCCNS(=O)(=O)c1cccc2cnccc12
active: [3] -0.101
inactive: [21] 0.261 | [22] -0.0195 | [1] 0.263 | [2] -0.0436 | [17] 0.125 | [18] 0.144 | [4] 0.0153 | [19] 0.077 | [20] 0.0865 | [23] -0.0355 | [24] 0.14

CNCCNS(=O)(=O)c1cccc2cnccc12
inactive: [21] 0.0336 | [22] 0.0964 | [1] 0.0201 | [2] 0.0846 | [17] 0.191 | [18] 0.0995 | [3] -0.0144 | [4] 0.076 | [19] 0.114 | [20] 0.037 | [23] -0.0615 | [24] -0.521

C[C@@H]1CC[C@@]2(OC1)O[C@H]1C[C@H]3[C@@H]4CC[C@@H]5C[C@@H](O)CC[C@]5(C)[C@H]4CC[C@]3(C)[C@H]1[C@@H]2C
inactive: [1] 0.0641 | [2] 0.0518 | [3] 0.077 | [4] 0.0287

CSc1nnc(-c2ccccc2)c(-c2ccccc2)n1
inactive: [1] 0.103 | [2] 0.00324 | [3] 0.0984 | [4] 0.0395

COc1cc(OC)c2c(c1)O[C@H](c1cc(OC)c(OC)c(OC)c1)[C@H](OC(=O)c1cc(OC)c(OC)c(OC)c1)C2
inactive: [1] 0.0414 | [2] 0.0159 | [3] 0.0705 | [4] -0.00627

CC1OC(OC2C(O)COC(OC3C(C)OC(OC4C(OC(=O)C56CCC(C)(C)CC5C5=CCC7C8(C)CCC(OC9OC(CO)C(O)C(O)C9O)C(C)(C)C8CCC7(C)C5(C)CC6O)OCC(O)C4O)C(O)C3O)C2O)C(O)C(O)C1O (stereo unspecified)
inactive: [1] 0.0486 | [2] 0.0258 | [3] 0.0372 | [4] 0.223

COC(=O)c1c(C)c2c(c(C)c1OC)OC(=O)c1c(C)c(Cl)c(OC)c(Cl)c1O2
inactive: [1] 0.0616 | [2] 0.043 | [3] 0.0828 | [4] 0.0347

O=c1[nH]c(=O)n([C@H]2C[C@H](O)[C@@H](CO)O2)cc1F
inactive: [25] 0.0911 | [26] 0.0185 | [5] 0.0528 | [6] 0.0374 | [2] 0.23 | [18] 0.103 | [8] 0.079 | [10] 0.0595 | [4] 0.156 | [20] 0.138 | [12] 0.0813 | [14] 0.0595 | [28] -0.0409 | [16] 0.0541
active: [1] -1.07 | [17] -0.231 | [7] -0.266 | [9] -0.534 | [3] -1.48 | [19] -0.805 | [11] -0.621 | [13] -0.85 | [27] -0.944 | [15] -1.03

O=c1[nH]c(=O)n([C@H]2C[C@H](O)[C@@H](CO)O2)cc1C(F)(F)F
inactive: [5] 0.105 | [6] 0.105 | [1] -0.0346 | [2] 0.0988 | [7] 0.134 | [8] 0.147 | [9] 0.108 | [10] 0.0588 | [3] 0.0509 | [4] 0.029 | [11] 0.0746 | [12] 0.0921 | [13] 0.0584 | [14] 0.048 | [16] 0.124
active: [15] -0.362

Cc1cn([C@@H]2C[C@@H](O)[C@H](CO)O2)c(=O)[nH]c1=O
inactive: [5] 0.207 | [6] 0.0457 | [7] 0.0611 | [8] 0.118 | [9] 0.128 | [10] 0.0817 | [11] 0.203 | [12] 0.115 | [13] 0.177 | [14] 0.101 | [15] 0.139 | [16] 0.167

Cc1cn([C@H]2C=C[C@@H](CO)O2)c(=O)[nH]c1=O
inactive: [5] -0.00295 | [6] 0.0515 | [17] 0.197 | [18] 0.032 | [7] -0.0178 | [8] 0.0223 | [9] 0.0714 | [10] 0.0163 | [19] 0.101 | [20] 0.0899 | [11] 0.0507 | [12] 0.0197 | [13] 0.102 | [14] 0.0821 | [15] 0.0208 | [16] 0.0668

CCCCCOC(=O)Nc1nc(=O)n([C@@H]2O[C@H](C)[C@@H](O)[C@H]2O)cc1F
inactive: [5] 0.057 | [6] 0.111 | [7] 0.147 | [8] 0.143 | [9] 0.154 | [10] 0.121 | [11] 0.179 | [12] 0.14 | [13] 0.166 | [14] 0.0924 | [15] 0.195 | [16] 0.124

O=c1[nH]c(=O)n([C@H]2C[C@H](O)[C@@H](CO)O2)cc1/C=C/Br
inactive: [17] 0.184 | [18] 0.138 | [19] 0.072 | [20] 0.108

C[C@H]1O[C@@H](n2cc(F)c(=O)[nH]c2=O)[C@H](O)[C@@H]1O
active: [1] -0.21 | [3] -1.24 | [19] -0.257 | [27] -2.97 | [28] -0.654
inactive: [25] 0.0333 | [26] 0.0231 | [2] 0.08 | [17] -0.00269 | [18] 0.0834 | [4] -0.0424 | [20] 0.0331

O=c1[nH]c(=O)n([C@H]2C[C@H](O)[C@@H](CO)O2)cc1Br
inactive: [17] 0.238 | [18] 0.0517 | [19] 0.037 | [20] 0.0646

CCc1cn([C@H]2C[C@H](O)[C@@H](CO)O2)c(=O)[nH]c1=O
inactive: [25] 0.0952 | [26] 0.0914 | [1] 0.152 | [2] 0.0662 | [17] 0.0236 | [18] 0.0662 | [3] 0.079 | [4] 0.152 | [19] 0.176 | [20] 0.0177 | [27] -0.0289 | [28] 0.0946

Cc1cn([C@H]2C[C@H](N=[N+]=[N-])[C@@H](CO)O2)c(=O)[nH]c1=O
inactive: [25] 0.0606 | [26] 0.0603 | [2] -0.108 | [17] 0.183 | [18] 0.0909 | [19] 0.12 | [20] 0.103 | [27] 0.0992 | [28] 0.0558
active: [1] -0.142 | [3] -1.07 | [4] -0.798
